Compounds with a hit are over-represented: about 3.4% of the library has one in this group of screens.
FBW7 act: activators of human E3 ligase FBW7; Q969H0; normalized activity (activation), % at 26.1 µM; 650,000 tested, 0.13% active; AID 1259310; AlphaScreen FBW7–phospho-cyclin E peptide binding, activator screen; in the data active = normalized activity above about 1.9%;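 note: purified mutant Fbw7 with reduced substrate affinity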
Target sequence (Q969H0 whole entry, looked up): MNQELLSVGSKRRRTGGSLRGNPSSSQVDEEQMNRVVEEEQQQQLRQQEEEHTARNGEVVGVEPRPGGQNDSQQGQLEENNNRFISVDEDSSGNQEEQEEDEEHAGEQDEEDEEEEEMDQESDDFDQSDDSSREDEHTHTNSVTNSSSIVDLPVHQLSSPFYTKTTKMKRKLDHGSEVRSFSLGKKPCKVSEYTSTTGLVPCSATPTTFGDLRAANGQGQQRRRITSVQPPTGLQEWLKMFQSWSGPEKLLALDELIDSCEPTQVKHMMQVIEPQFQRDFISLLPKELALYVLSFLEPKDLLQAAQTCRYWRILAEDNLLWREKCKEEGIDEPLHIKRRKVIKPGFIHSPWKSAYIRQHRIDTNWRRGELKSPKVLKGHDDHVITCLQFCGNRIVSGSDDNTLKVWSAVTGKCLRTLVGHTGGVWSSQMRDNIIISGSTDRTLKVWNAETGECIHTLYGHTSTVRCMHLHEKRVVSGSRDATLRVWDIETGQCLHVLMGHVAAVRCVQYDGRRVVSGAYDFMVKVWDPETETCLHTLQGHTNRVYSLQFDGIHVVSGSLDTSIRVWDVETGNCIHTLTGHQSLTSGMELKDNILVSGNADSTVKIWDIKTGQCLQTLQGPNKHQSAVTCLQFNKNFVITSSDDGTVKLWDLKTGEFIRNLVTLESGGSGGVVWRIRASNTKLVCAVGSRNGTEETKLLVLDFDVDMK
TEAD-YAP block: TEAD-YAP interaction inhibition; HEK-TIYL cells, TEAD-Gal4/YAP UAS-luciferase luminescence; inhibition, % at 9.12 µM; 640,000 tested, 1.4% active; AID 1259422; in the data active = inhibition above about 32%
GPR151 ag: activates the human receptor GPR151; Q8TDV0; PathHunter beta-arrestin GPR151 cells, luminescence; activation, % at 11.2 µM; 650,000 tested, 1% active; AID 1508602; in the data active = activation above about 4.9%
MITF primary: inhibitors of human MITF; O75030; AlphaScreen MITF homodimerization, bead proximity signal; inhibition, % at 2.6 µM; 650,000 tested, 0.91% active; AID 1259374; in the data active = inhibition above about 50%
A number is an active result; i = inactive; nt = no result shown.

SMILES	FBW7 act	TEAD-YAP block	GPR151 ag	MITF primary
CC(C)(c1ccccc1)c1ccc(OCC(=O)NC2CCCC2)cc1	1.9	i	i	i
CCCCC[C@H](O)/C=C/[C@H]1C=CC(=O)[C@@H]1C/C=C\CCCC(=O)O	nt	nt	i	i
O=C(Cn1cnc2ccccc21)NCc1cccc(Oc2ccc(F)cc2)c1	i	62.3	i	i
O=C(Nc1ccc(-c2cccc(F)c2)cc1)C1CCCN(C(=O)C2CC2)C1 (stereo not drawn)	i	i	i	i
CCCCN1C(C)=CC(=C2C(=O)c3ccccc3C2=O)C=C1C	i	55.8	i	i
Fc1cccc(-c2nc3cc(N4CCOCC4)c(N4CCOCC4)cc3[nH]2)c1	i	i	i	i
CCN1C(=S)N(c2ccc(C)cc2)C2CS(=O)(=O)CC21 (stereo not drawn)	i	i	i	i
CC(C)N(CCNc1nc(-c2ccc(C(N)=O)cc2)nc2c1ncn2-c1ccsc1)C(C)C	i	61	i	i
O=C(Nc1nnc(C23CC4CC(CC(C4)C2)C3)s1)c1ccccc1	i	42	i	i
Cc1ccc(O)c(/C=N/NC(=O)c2cccc(Br)c2)c1	i	i	i	i
O=C(CSc1cc(N2CCOCC2)ncn1)c1cccs1	i	73	i	i
CC(=O)Nc1cccc(NC(=O)c2cc([N+](=O)[O-])ccc2Cl)c1	i	i	i	i
COc1ccc(-c2c3cc(O)c(=O)cc-3oc3cc(O)c(O)cc23)cc1C	i	i	i	109
COC(=O)c1ccc2nc(-c3cccc(N)c3)cn2c1	i	77.7	i	i
CC1=CC(=O)C(C(=O)/C=C/c2c(C)nn(-c3ccccc3)c2Cl)C(=O)O1 (stereo not drawn)	i	i	i	i
Cc1ccc(-n2c(C)cc(CO)c2C)cc1	i	i	i	i
CCc1cc2c(cc3c(=O)n(CCCC(=O)O)ncn32)s1	i	35	i	i
O=C(O)CCN(Cc1ccc(Cl)cc1)S(=O)(=O)c1ccc(Br)cc1	2.1	i	i	i
CCN1CCN(C(=O)c2ccc(Br)cc2)CC1	i	i	i	i
O=C1CCCN1CCn1cnc2c(Nc3ccc(Oc4ccccc4)cc3)nc(N3CCc4ccccc4C3)nc21	i	i	i	i
CCC(=O)Oc1ccc(C(=O)Nc2ccc(C)cc2Br)cc1	i	50.0	i	i
COCCCNC(=O)CSc1nc2ccsc2c(=O)n1CCCC(=O)NCc1ccc2c(c1)OCO2	i	i	i	i
O=C(N/N=C/c1ccc(O)c(O)c1O)C1COc2ccccc2O1 (stereo not drawn)	i	i	i	55
O=C(/C=C\c1ccco1)Nc1cc([N+](=O)[O-])ccc1F	i	60	i	i
COC(=O)/C=C(\C)NC(=O)C1COc2ccccc2O1 (stereo not drawn)	i	i	i	i
SMILES	FBW7 act	TEAD-YAP block	GPR151 ag	MITF primary
COc1c(Cl)cc(C)cc1NC(=O)c1sc2ncn(CC(=O)N3CCCCC3C)c(=O)c2c1C (stereo not drawn)	i	i	i	i
Cc1cc(Cl)ccc1OCC(=O)N1CCNc2ncc(-c3ccncc3)cc21	i	i	i	i
CN(c1ccccc1)c1nc(N2CCOCC2)nc(-n2ccnc2)n1	i	i	i	i
c1cncc(-c2nnc(SCc3nc4ccccc4[nH]3)o2)c1	i	44	i	i
CC(=O)c1c(C)nn(CC(O)COc2ccc(C(=O)c3ccc(Cl)cc3)cc2)c1C (stereo not drawn)	i	39.9	i	i
O=C(CSc1nc2ccc(NC(=O)c3ccccc3C(=O)O)cc2s1)NCc1ccccc1	i	41.3	i	i
CC1=NN(c2ccccc2)C(=O)C1C(=O)c1ccc(Br)cc1 (stereo not drawn)	i	37.2	i	i
COc1ccc(-c2csc(-n3nc(C)cc3NC(=O)C3CC3)n2)cc1OC	i	i	i	i
COc1ccccc1NC(=O)CSc1nc2cc3c(cc2cc1C#N)OCO3	i	i	i	i
Oc1cccc(/C=N/Nc2ncnc3nc[nH]c23)c1	i	i	i	i
COc1cccc(/C=N/NC(=O)C2COc3ccccc3O2)c1O (stereo not drawn)	i	i	i	69
CCOc1cccc(C(=O)Nc2nc3c(s2)C(=O)CC(C)(C)C3)c1	i	i	i	i
Cn1c(-c2ccccc2)cnc1NC(=O)c1ccc(F)cc1	i	49	i	i
Cc1nc2c(C(=O)NC3CCCC3)cnn2c(C)c1Cc1ccc(F)cc1	i	i	i	i
O=[N+]([O-])c1cc(C(F)(F)F)ccc1Sc1nnnn1-c1ccccc1	i	i	i	i
